Assay results published in PubChem BioAssay (NCATS).
Activity calls are given as the source filed them. Entries that show only a call come without a potency. Calls come from the whole dose curve; as a rule, active = well fitted activation curve with a large enough effect; inconclusive = small, poorly fitted or top-dose-only effect, or effect the other way; inactive = flat fitted curve, though single readings scatter.

Test: Cellular Toxicity (caspase-3) Renal Proximal Tubule (AID 667);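 note: cells exposed to compound for 16 hours at 37 °C before detection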
Conditions: renal proximal tubule cells, primary cells freshly taken from rat; Potency: caspase-3 activation; series mostly up to 91.7 µM
Text: NIH Chemical Genomics Center [NCGC]
NIH Molecular Libraries Screening Centers Network [MLSCN]
National Institutes of Environmental Health Sciences [NIEHS]
National Toxicology Program [NTP]
We have developed a 1536-well cell-based assay for quantitative high throughput screening (qHTS) against a number of cell lines to determine in vitro caspase 3/7 activity of small molecules. This particular assay uses the primary kidney proximal tubule cells freshly isolated from rat.
NCGC Assay Protocol Summary:
The Caspase-Glo 3/7 assay (Promega) is a homogeneous method to measure caspase-3 and caspase-7 activities in cultured cells. The quantitation of caspase 3/7 activity is based on the cleavage of a peptide-aminoluciferin substrate. After caspase cleaves the substrate the free aminoluciferin is liberated and serves as the substrate of luciferase, which generates the light. The luminescent signal is proportional to the amount of caspase 3/7 activity present.
Using the Caspase-Glo 3/7 assay, the amount of caspase 3/7 activity was measured in the rat kidney proximal tubule cells with complete culture medium following compound treatment for 16 hours. The assay was performed in opaque white 1536-well plates. In the screen, staurosporine and doxorubicin were used as positive controls. Library compounds were measured for their ability to cause the activation of caspase 3/7 in the cell line, as reflected by an increase in luminescence signal, in a concentration-dependent manner. Data were normalized to the controls for basal activity (DMSO only) and 100% stimulation (10 uM staurosporine). AC50 values were determined from concentration-response data modeled with the standard Hill equation.
qHTS protocol for caspase 3/7 assay in rat kidney proximal tubule cells
[Step] [Parameter] [Value] [Description]
1. Reagent; 5 uL; 1000 rat kidney proximal tubule cells/well
2. Time; 5 hr; 37 °C incubation
4. Controls; 23 nL; doxorubicin 7 pM to 100 uM & staurosporine 1.4 pM to 20 uM
5. Time; 16 hr; 37 °C incubation
6. Reagent; 5 uL; Caspase-Glo 3/7 reagent
7. Time; 1 hr; Room Temperature
8. Detection; Luminescence; Viewlux plate reader
Keywords: caspase 3/7, apoptosis, rat kidney proximal tubule cells, luminescence, NTPHTS, NTPHTS_NCGC, NIEHS, EPA, DSSTox, MLSMR, MLSCN, NIH Roadmap, qHTS, NCGC

Compound | Potency
COc1cccc2sc(N)nc12 | inactive
O=C1CCC(=O)O1 | inactive
CCCCCCCCCCCCOCC1CO1 (stereo not given) | inactive
Cc1cc(C2(c3cc(C)c(O)cc3C)OS(=O)(=O)c3ccccc32)c(C)cc1O | inactive
CC(=O)c1nccs1 | inactive
CCCCOCCOCCSC#N | inactive
COc1cccc(N)c1 | inactive
O=[N+]([O-])c1cccc(Cl)c1 | inactive
CCN(CC)c1cccc(O)c1 | inactive
CC(C)(C)OC=O | inactive
Cc1ccc(C)c(N)c1 | inactive
CC=O | inactive
Nc1nc(-c2ccccc2)cs1 | inactive
CC(=O)c1ccc([N+](=O)[O-])cc1 | inactive
O=C1CCCCC1 | inactive
NC=O | inactive
CCNc1ccccc1 | inactive
NC(N)=S | inactive
Nc1ccc(Cl)cc1[N+](=O)[O-] | inactive
FC(F)(F)c1ccccc1Cl | inactive

Compound | Potency
Cc1cc(C)cc([N+](=O)[O-])c1 | inactive
O=C(O)c1cccc([N+](=O)[O-])c1 | inactive
O=c1[nH][nH]c(=O)c2cc([N+](=O)[O-])ccc12 | inactive
CC(N)CN (stereo not given) | inactive
CC(=O)CC(C)C | inactive
NC(=O)c1ccccc1[N+](=O)[O-] | inactive
CC(C)(c1cc(Br)c(OCC(Br)CBr)c(Br)c1)c1cc(Br)c(OCC(Br)CBr)c(Br)c1 (stereo not given) | inactive
Cc1ccc([N+](=O)[O-])c(N)c1 | inactive
O=C(O)c1c(Cl)cccc1Cl | inactive
CCOc1cccc(N)c1 | inactive
Nc1cccc(S(=O)(=O)O)c1 | inactive
Clc1ccc(Cl)c(Cl)c1Cl | inactive
CCCCOCCOCCOCCCC | inactive
NC(=O)c1cccc([N+](=O)[O-])c1 | inactive
C[C@@H]1CC2(OC3C[C@@]4(C)C5=CC[C@H]6C(C)(C)C(O[C@@H]7OC[C@@H](O)[C@H](O)[C@H]7O)CC[C@@]67C[C@@]57CC[C@]4(C)C31)OC(O)C1(C)OC21 (stereo not given in full) | inactive
C[C@@H]1O[C@@H](O[C@@H]2[C@@H](O)[C@H](OCCc3ccc(O)c(O)c3)O[C@H](CO[C@@H]3O[C@H](CO)[C@@H](O)[C@H](O)[C@H]3O)[C@H]2OC(=O)/C=C/c2ccc(O)c(O)c2)[C@H](O)[C@H](O)[C@H]1O | inactive
OC1CCCC1 | inactive
Cc1ccc(Cl)cc1N | inactive
CCCCC/C=C/C=C/C=O | inactive
CC(CCl)OC(C)CCl (stereo not given) | inactive
